In general, AC50 refers to the concentration giving half of the maximal activity seen.

Some structures have more than one record in an assay (separate samples or runs), and their calls can disagree. Calls of active or inactive are those of the source. Rule for the calls: active = hit-call score of the fitted dose curve at least 0.9, where 1 is the maximum; inactive = score below 0.9.

Consider 39 molecules from PubChem BioAssay (EPA / NIEHS).

Read-out in the assay: growth arrest and DNA damage 45 (GADD45A), GADD45A (gene 1647)
As to the kind of experiment: LTEA_HepaRG_GADD45A: Life Technologies and Expression Analysis (LTEA) Assay for growth arrest and DNA damage 45 (GADD45A) using HepaRG (AID 2283458). The note with it: mRNA level, 48 h; actives raise or lower the signal. On the procedure:
LTEA_HepaRG is a cell based, multiplexed-readout assay that uses HepaRG, a human liver cell line, with measurements taken at 48 hours after chemical dosing on a 96-well plate.LTEA_HepaRG_GADD45A is one of 102 assay component(s) measured in the LTEA HepaRG cell culture assay. It is a marker of Oxidative Stress.Data from the assay component LTEA_HepaRG_GADD45A was analyzed into 1 endpoint. This assay endpoint, LTEA_HepaRG_GADD45A, was analyzed with bidirectional fitting relative to DMSO as the negative control and baseline of activity. Using a type of inducible reporter, measures of mRNA induction for gain or loss-of-signal activity can be used to understand regulation of transcription factor activity. To generalize the intended target to other relatable targets, this assay endpoint is annotated to the cell cycle intended target family, where the subfamily is Oxidative Stress.
A total of 1060 chemcials from the ToxCast library were tested in eight-point concentration-response experiments. Cell culture and cytotoxicity assays were conducted at Thermo Fisher Scientific's Custom Services facility (Madison, WI). A single lot of human HepaRG cells (Thermo Fisher Scientific, Frederick, MD) was used for the cell culture experiments. 96-well format collagen type I coated plates of human HepaRG cells were prepared using established methods. Briefly, cryopreserved HepaRG cells were thawed, plated at a density of approximately 100,000 cells/well in HepaRG Thaw, Plate, and General Purpose media (HPRG770, Thermo Fisher Scientific), and incubated for 48 hours. 0.5% DMSO was selected as vehicle control to balance the requisite need of DMSO in HepaRG cultures to maintain differentiation (for example, baseline metabolism, proportions of hepatocytes vs. cholangiocytes), while enabling further hepatic receptor pathway activation (for example, PXR and CAR) in response to chemical exposure. 48 hours after plating, the culture medium was replaced with HepaRG Serum-Free Incudtion Media. Cells were exposed to each test chemical in duplicate and maintained in CO2 incubators for another 48 hours. Chemical plates were thawed to room temperature and 200x concentrations of treatment groups were prepared. 8-point conentration-reponse curves were made with the highest exposure at 100 uM, followed by half-log dilutions, all in 0.5% DMSO. Each test plate contained variouse controls, induction positive controls (1mM phenobarbital), cytotoxicity positive controls ([…] aflatoxin B1), vehicle controls (0.5% DMSO), and total lysis controls (0.5% DMSO). Cell morphology images were taken using an Essen IncuCyte FLR automated microscope, with six 96-well plates imaged in about 24 minutes. Images were captured and exported and JPEG files. Spent culture media was transfered to black-well plates for the LDH assay, and remaining media was sorted at -80 C for later use. Cells were treated with RLT buffer and frozen until shipped for gene expression analysis. Total RNA was isolated from the cell suspension in 75 uL of Buffer RLT (Qiagen, Germantown, MD 20874) by Quintiles/Expression Analysis (Durham, NC) using a custom isolation procedure. Total RNA from each plate well was transferred to a preamplification plate. Fluidigm's 96.96 Dynamic ArrayTM (Fluidigm, Amsterdam, the Netherlands) technology was used for gene expression analyses by quantitative reverse transcription polymerase chain reaction (qRT-PCR, performed by Quintiles/Expression Analysis, Durham, NC)89. Standard TaqManTM Assays (Applied Biosystems/ThermoFisher Scientific, Foster City, CA) were used to assess the expression of 93 genes selected based on their selectivity and sensitivity to important hepatic receptors known to be modulated by environmental chemicals; importance in human hepatocyte functionality; and hepatotoxicity. […]
With `CC1(c2ccc(Oc3ccccc3)cc2)OC(=O)N(Nc2ccccc2)C1=O` (stereo not given), the AC50 is 13 µM (active). Take `CNC(=O)Oc1ccccc1OC(C)C`: the result was inactive. On the same count and under the same terms, the value for `O=[N+]([O-])c1c(Cl)c(Cl)c(Cl)c(Cl)c1Cl` was “inactive”; that for `COP(=S)(OC)Oc1ccc(SC)c(C)c1` was “inactive”. Still for that read-out and setting: the value for `O=C(O)CCCOc1ccc(Cl)cc1Cl` was “inactive”. As for `Oc1cc(Cl)ccc1Oc1ccc(Cl)cc1Cl`, the AC50 is 10.1 µM (active) and the call was inactive. Regarding `CCCN(CCOc1c(Cl)cc(Cl)cc1Cl)C(=O)n1ccnc1`, the half-maximal activity concentration (AC50) was 45.8 µM (active). With `O=C(O)COc1ccc(Cl)cc1Cl`, the result was inactive. As for `CCC(C)(NC(=O)c1cc(Cl)c(C)c(Cl)c1)C(=O)CCl` (stereo not given), the AC50 was 89.8 µM (active).

Turning to `CNC(=O)/C=C(\C)OP(=O)(OC)OC`, the molecule was classed as inactive. Same read-out and setting: the value for `O=C1c2ccccc2C(=O)N1SC(Cl)(Cl)Cl` was “inactive”. Still for that read-out and setting: in the case of `CCc1ccc(C(=O)NN(C(=O)c2cc(C)cc(C)c2)C(C)(C)C)cc1` it was “inactive”; in that of `Clc1ccccc1-c1nnc(-c2ccccc2Cl)nn1`, “inactive”; in that of `CN1CSC(=S)N(C)C1`, “inactive”. With `O=C(O)C(F)(F)C(F)(F)C(F)(F)C(F)(F)C(F)(F)C(F)(F)C(F)(F)F`, the call was inactive. Take `CC[C@H](C)[C@H]1O[C@]2(C=C[C@@H]1C)C[C@@H]1C[C@@H](C/C=C(\C)[C@@H](O[C@H]3C[C@H](OC)[C@@H](O[C@H]4C[C@H](OC)[C@@H](O)[C@H](C)O4)[C@H](C)O3)[C@@H](C)/C=C/C=C3\CO[C@@H]4[C@H](O)C(C)=C[C@@H](C(=O)O1)[C@]34O)O2` (tested in a mixture with another compound): the call was inactive.

With `Cc1[nH]c(=O)n(C(C)(C)C)c(=O)c1Cl`, the molecule was classed as inactive.

In the case of `N#CN`, the molecule was called inactive. Still for that read-out and setting: the value for `O=S1OCC2C(CO1)C1(Cl)C(Cl)=C(Cl)C2(Cl)C1(Cl)Cl` (stereo not given) was “inactive”; that for `CNC(=O)Oc1cccc(N=CN(C)C)c1` was “inactive”; that for `CC(C)(C)C(O)C(Oc1ccc(Cl)cc1)n1cncn1` (stereo not given) was “inactive”. Turning to `CC(C)OC(=O)Nc1cccc(Cl)c1`, the AC50 is 50 µM (active). Take `O=C(Nc1ccccc1)Nc1cnns1`: the result was inactive. On the same count and under the same terms, in the case of `CC1(C)C(C=C(Cl)Cl)C1C(=O)OC(C#N)c1ccc(F)c(Oc2ccccc2)c1` (stereo not given) it was “inactive”; in that of `ClC1C(Cl)C(Cl)C(Cl)C(Cl)C1Cl` (stereo not given), “inactive”; in that of `N#Cc1c(Cl)c(Cl)c(Cl)c(C#N)c1Cl`, “inactive”. For the molecule `O=C(NC(=O)c1c(F)cccc1F)Nc1ccc(OC(F)(F)C(F)OC(F)(F)F)c(Cl)c1` (stereo not given), the outcome was inactive. On the same count and under the same terms, in the case of `CC(C)N(C(=O)COc1nnc(C(F)(F)F)s1)c1ccc(F)cc1` it was “inactive”. Still for that read-out and setting: the value for `CCN(CC)C(=O)SCc1ccc(Cl)cc1` was “inactive”; that for `COP(=O)(OC)OC=C(Cl)Cl` was “inactive”; that for `CCC(C)(C)C(=O)OC1=C(c2ccc(Cl)cc2Cl)C(=O)OC12CCCCC2` was “inactive”.

As for `OCCOc1ccccc1`, the call was inactive. On the same count and under the same terms, in the case of `O=S(=O)(O)C(F)(F)C(F)(F)C(F)(F)C(F)(F)C(F)(F)C(F)(F)C(F)(F)C(F)(F)F` it was “inactive”. With `CCOC1Oc2ccc(OS(C)(=O)=O)cc2C1(C)C` (stereo not given), the AC50 was 89.7 µM (active). On the same count and under the same terms, in the case of `C[C@H]1[C@H](c2ccc(Cl)cc2)SC(=O)N1C(=O)NC1CCCCC1` it was 75.8 µM (active). On to `CC(C)(C)C(O)/C(=C\c1ccc(Cl)cc1Cl)n1cncn1` (stereo not given), for which the molecule was classed as inactive. Same read-out and setting: the value for `CCOCN(C(=O)CCl)c1c(C)cccc1CC` was “inactive”.

`C#CCN1C(=O)COc2cc(F)c(N3C(=O)C4=C(CCCC4)C3=O)cc21`: the molecule was classed as inactive. For the molecule `CNC(=O)CSP(=S)(OC)OC`, the call was inactive.
